Consider 39 molecules from PubChem BioAssay (NCATS).

SMILES strings stand for the structures. Records with an inconclusive call do not appear. Unmarked numbers belong to inactive results. The source made the active and inactive calls. The call rests on the fitted dose curve; in most records, active means well fitted inhibition curve with a large enough effect; inconclusive means small, poorly fitted or top-dose-only effect; inactive means no such curve, though single readings can be large or run the other way.
On the % scale 0 is the no-effect control and ±100 the full control effect; potency means the concentration at half of the fitted maximal effect.

For this test, the target named is Cytochrome P450 3A4 (Homo sapiens) (UniProt P08684). Briefly: qHTS Assay for Inhibitors and Substrates of Cytochrome P450 3A4 (AID 884). Further: nearly all actives have a fitted effect of over 50% in size. The note with it: recombinant CYP3A4, Luciferin-PPXE luminescence; series mostly up to 57.1 µM; activity change, negative = inhibition: at the top concentration. Put shortly: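 Luminescent readout of luciferin produced by CYP3A4 (20 nM) dealkylation of Luciferin-PPXE, 25 uM (its KM). NADPH-driven reaction ran 60 min at RT after 10 min compound preincubation; data scaled to 57 uM ketoconazole as 100% inhibition.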
Sequence of Cytochrome P450 3A4 (Homo sapiens) (P08684 whole entry, looked up): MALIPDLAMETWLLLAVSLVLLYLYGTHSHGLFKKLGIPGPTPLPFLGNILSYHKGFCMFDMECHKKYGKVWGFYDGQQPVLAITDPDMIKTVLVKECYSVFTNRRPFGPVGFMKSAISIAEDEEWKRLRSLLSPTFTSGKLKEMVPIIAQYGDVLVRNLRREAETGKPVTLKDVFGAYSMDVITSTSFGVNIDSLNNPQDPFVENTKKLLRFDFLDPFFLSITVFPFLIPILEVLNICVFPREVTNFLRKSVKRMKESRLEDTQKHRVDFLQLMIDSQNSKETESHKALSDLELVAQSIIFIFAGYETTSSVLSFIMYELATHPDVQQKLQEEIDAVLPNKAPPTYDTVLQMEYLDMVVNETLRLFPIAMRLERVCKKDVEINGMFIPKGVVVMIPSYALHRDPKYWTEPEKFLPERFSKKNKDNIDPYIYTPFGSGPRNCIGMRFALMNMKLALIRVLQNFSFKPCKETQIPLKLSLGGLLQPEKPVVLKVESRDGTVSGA
For orientation: In qHTS, concentration-response curves come from the screen itself.
Take `CCCCNC(=O)C(c1ccc(OCC(=O)OC)c(C(=O)OC)c1)N(CCc1ccccn1)C(=O)CCCCCN1C(=O)NC(c2ccc(-c3ccccc3)cc2)C(C(=O)OCc2ccccc2)=C1C` (centres undefined): the Potency was 7.94 µM (active). On the same count and under the same terms, as for `COC(=O)c1ccc(C(NC(=O)OCc2ccccc2)/C(=C/[C@@H](C)C(=O)NCCc2c[nH]c3ccccc23)c2cccnc2)cc1` (some centres undefined), the figure is 1.58 µM (active); as for `COC(=O)c1ccc(C(NC(=O)OCc2ccccc2)/C(=C/[C@@H](C)C(=O)NCc2ccc(OC)c(OC)c2)c2cccnc2)cc1` (some centres undefined), 3.16 µM (active). Still for that read-out and setting: as for `CCCCNC(=O)C(c1ccc(-c2ccccc2)cc1)N(CCN1CCOCC1)C(=O)CCCCCN1C(=O)NC(c2ccc([N+](=O)[O-])cc2)C(C(=O)OCc2ccccc2)=C1C` (centres undefined), the figure is 2.51 µM (active). On to `CC(=O)N1[C@H](Cc2ccccc2)C=C[C@]1(C)C(=O)NCc1ccc(C)o1`, for which the Potency was 7.94 µM (active). For the molecule `CCCCCCN(C(=O)CCCCCN1C(=O)NC(c2ccccc2-c2ccccc2)C(C(=O)OCc2ccccc2)=C1C)C(C(=O)NCCCC)c1ccc(OCC(=O)OC)c(C(=O)OC)c1` (centres undefined), the Potency is 6.31 µM (active).

For `CCCCCCN(C(=O)CCCCCN1C(=O)NC(C2CCCCC2)C(C(=O)OCc2ccccc2)=C1C)C(C(=O)NCCCC)c1ccc(OCC(=O)OC)c(C(=O)OC)c1` (centres undefined), the Potency was 3.16 µM (active). For `COC(=O)c1ccc(C(NC(=O)OCc2ccccc2)/C(=C/[C@@H](C)C(=O)NCc2cccnc2)c2cccnc2)cc1` (some centres undefined), the Potency is 1 µM (active). Consider `CCCCCCN(C(=O)CCCCCN1C(=O)NC(c2ccc(C(C)(C)C)cc2)C(C(=O)OCc2ccccc2)=C1C)C(C(=O)NCCCC)c1ccc(OCC(=O)OC)c(C(=O)OC)c1` (centres undefined), for which the Potency was 1.26 µM (active). The same measure, in the same setting: the figure for `C[C@@H]1C=C[C@](Cc2ccccc2)(C(=O)NCC2CC2)N1C(=O)c1ccccc1` is 12.6 µM (active); for `COC(=O)c1ccc(C(NC(=O)OCc2ccccc2)/C(C)=C/[C@@H](C)C(=O)NCCc2c[nH]c3ccc(OC)cc23)cc1` (some centres undefined) it is 2 µM (active); for `COC(=O)c1ccc(C(NC(=O)OCc2ccccc2)/C(C)=C/[C@@H](C)C(=O)NCc2nc3ccccc3s2)cc1` (some centres undefined) it is 3.98 µM (active). Still for that read-out and setting: the figure for `COC(=O)c1ccc(C(/C=C/[C@@H](C)C(=O)NCc2cc(C)n(C)n2)NC(=O)OCc2ccccc2)cc1` (some centres undefined) is 2 µM (active); for `COC(=O)CNC(=O)C1(C)C=CCN1C(=O)c1ccccc1` (centres undefined) it is 39.8 µM (active). The same measure, in the same setting: the figure for `C=C(N(C)C)[C@]1(C)C[C@H]1[C@H](NC(=O)CNC(=O)OCc1ccccc1)c1ccccc1` is 7.94 µM (active); for `COC(=O)c1ccc(C(NC(=O)OCc2ccccc2)/C(=C/[C@@H](C)C(=O)NCc2ccncc2)c2cccnc2)cc1` (some centres undefined) it is 1.26 µM (active); for `C[C@H](NC(=O)[C@@H]1C[C@H]1[C@@H](NC(=O)OCc1ccccc1)c1ccccc1)c1ccccc1` it is 12.6 µM (active).

Turning to `COC(=O)c1ccc(C(NC(=O)OCc2ccccc2)/C(=C/[C@@H](C)C(=O)Nc2ccc(OC)cc2)c2cccnc2)cc1` (some centres undefined), the Potency is 1 µM (active). On the same count and under the same terms, as for `CCCCNC(=O)C(c1ccc(OCC(=O)OC)c(C(=O)OC)c1)N(CCc1ccccc1)C(=O)CCCCCN1C(=O)NC(c2ccc(-c3ccccc3)cc2)C(C(=O)OCc2ccccc2)=C1C` (centres undefined), the figure is 5.01 µM (active); as for `CC(C)CC1(C(=O)NCCc2c[nH]c3ccccc23)C=CCN1C(=O)c1ccccc1` (centres undefined), 3.16 µM (active); as for `Cc1ccc(CNC(=O)C2(CC(C)C)C=CCN2C(=O)c2ccccc2)o1` (centres undefined), 15.8 µM (active). Consider `CC(=O)N1[C@H](Cc2ccccc2)C=C[C@]1(C)C(=O)NCCN1CCOCC1`, for which the Potency was 15.8 µM (active). The same measure, in the same setting: as for `CCCCCCN(C(=O)CCCCCN1C(=O)NC(c2ccc(Cl)cc2)C(C(=O)OCc2ccccc2)=C1C)C(C(=O)NCCCC)c1ccc(OCC(=O)OC)c(C(=O)OC)c1` (centres undefined), the figure is 3.16 µM (active). Still for that read-out and setting: the figure for `CN(C)c1ccc(CNC(=O)C2(C)C=CCN2C(=O)c2ccccc2)cc1` (centres undefined) is 10 µM (active).

`C[C@]1(C(=O)NCCc2c[nH]c3ccccc23)C=C[C@@H](Cc2ccccc2)N1C(=O)c1ccccc1`: the Potency was 1.58 µM (active). Still for that read-out and setting: the figure for `COCCNC(=O)[C@@]1(C)C=C[C@@H](Cc2ccccc2)N1C(=O)c1ccccc1` is 7.94 µM (active); for `COC(=O)c1ccc(C(NC(=O)OCc2ccccc2)/C(F)=C/[C@@H](C)C(=O)N[C@@H](CO)Cc2ccccc2)cc1` (some centres undefined) it is 7.94 µM (active); for `COC(=O)c1ccc(C(NC(=O)OCc2ccccc2)/C(=C/[C@@H](C)C(=O)NCc2cc(F)cc(F)c2)c2cccnc2)cc1` (some centres undefined) it is 1.58 µM (active). With `CCC[C@@H]1C[C@@]1(CCC)[C@@H](NP(=O)(c1ccccc1)c1ccccc1)c1ccc(C(=O)OC)cc1`, the Potency is 3.16 µM (active). As for `CC1(C(=O)NCc2cc(F)cc(C(F)(F)F)c2)C=CC2(CCCCC2)N1C(=O)c1ccccc1` (centres undefined), the Potency is 6.31 µM (active). Still for that read-out and setting: the figure for `COC(=O)[C@@H]1C[C@H]1[C@@H](NC(=O)c1ccc(Br)cc1)c1ccccc1` is 25.1 µM (active). Turning to `COC(=O)c1ccc(C(NC(=O)OCc2ccccc2)/C(=C/[C@@H](C)C(=O)N(C)Cc2cccnc2)c2cccnc2)cc1` (some centres undefined), the Potency was 0.631 µM (active). Same read-out and setting: as for `CNC(=O)[C@@]1(Cc2ccccc2)C=C[C@@H](C)N1C(=O)OC`, the figure is 12.6 µM (active); as for `CC(=O)N1C2(C=CC1(C)C(=O)NCCN1CCOCC1)CCCCC2` (centres undefined), 10 µM (active); as for `CC(C)NC(=O)[C@@H]1C[C@H]1[C@@H](NC(=O)OCc1ccccc1)c1ccccc1`, 3.98 µM (active).

On to `CC(C)CC1(C(=O)NCC2CC2)C=CCN1C(=O)c1ccccc1` (centres undefined), for which the Potency is 15.8 µM (active). Same read-out and setting: as for `CCCC[C@@H]1C[C@H]1[C@@H](NP(=O)(c1ccccc1)c1ccccc1)c1ccccc1OC`, the figure is 3.98 µM (active); as for `CC(=O)N1[C@H](C)C=C[C@]1(Cc1ccccc1)C(=O)NCCN1CCOCC1`, 12.6 µM (active). As to `CC1=C(C(=O)OCc2ccccc2)C(C2CCCCC2)NC(=O)N1CCCCCC(=O)O` (centres undefined), the “activity change, negative = inhibition” value is 158%.
